Screens: PubChem BioAssay, National Center for Advancing Translational Sciences (NCATS)
FLuc counter – firefly luciferase modulation, counter-screen for miR-21 project; 360,000 compounds, 6.9% hits; purified FLuc, Km substrates, luminescence inhibition; Potency, µM (highest dose often 57.5 µM), inactives show at the top dose activity change, negative = inhibition, hits mostly inhibitors;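 note: plate controls were vehicle for no effect and reference inhibitor for full effect; nearly all actives have a fitted effect of over 55% in size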
Target sequence (P08659 whole entry, looked up): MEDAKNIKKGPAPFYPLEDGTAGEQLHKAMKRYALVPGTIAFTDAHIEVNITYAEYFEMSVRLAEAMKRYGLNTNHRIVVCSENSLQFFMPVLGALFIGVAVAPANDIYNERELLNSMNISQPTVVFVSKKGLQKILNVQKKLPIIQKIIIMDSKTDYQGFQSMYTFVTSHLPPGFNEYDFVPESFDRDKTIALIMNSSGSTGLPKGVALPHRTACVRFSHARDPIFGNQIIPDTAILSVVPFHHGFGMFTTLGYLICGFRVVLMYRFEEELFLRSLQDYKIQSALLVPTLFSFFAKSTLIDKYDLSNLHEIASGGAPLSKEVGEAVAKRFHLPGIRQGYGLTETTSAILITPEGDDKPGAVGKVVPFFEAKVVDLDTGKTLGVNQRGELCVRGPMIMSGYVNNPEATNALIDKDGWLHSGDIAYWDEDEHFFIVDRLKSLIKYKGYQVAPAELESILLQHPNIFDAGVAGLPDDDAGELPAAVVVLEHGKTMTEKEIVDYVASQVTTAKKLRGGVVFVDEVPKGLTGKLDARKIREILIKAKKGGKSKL
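Purified P. pyralis luciferase, 10 nM final, with Km-level 10 uM D-luciferin and 10 uM ATP in 50 mM Tris acetate pH 7.5, 10 mM Mg acetate, 0.01% Tween-20, 0.05% BSA; 6-point qHTS titration about 60 µM downward; luminescence read.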
KinaseGlo FLuc – blocks Kinase-Glo luciferase, a counter-screen artifact; AID 1379; Kinase-Glo luciferase, ATP luminescence, 8 min; 200,000 compounds, 0.28% hits; Potency, µM (highest dose often 38.3 µM), for inactives: at the highest dose activity change, negative = inhibition, usual class: inhibitors; note: % is set by controls: 0 for no effect and ±100 for the full control effect; nearly all actives have a fitted effect of over 60% in size
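Kinase-Glo luciferase light output from ATP and luciferin was measured with 10 uM ATP, within the enzyme's linear range. Buffer: 50 mM imidazole pH 7.2, 50 mM KCl, 7 mM MgCl2, 0.01% Tween 20, 0.05% BSA; luminescence read after 8 min at ambient temperature.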
SMN2 splice enh – increases expression of the SMN2 splice variant | HEK293 SMN2-luciferase splicing reporter, luminescence, 30-36 h | Potency, µM (doses to about 46.1 µM), for inactives: top-dose activity change, positive = activation, actives largely listed as activators | 210,000 compounds, 2.8% hits | AID 1458; note: % of control where 0% means no effect; nearly all actives have a fitted effect of over 55% in size
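HEK293 cells carry an SMN2 minigene-luciferase reporter in which exon 7 inclusion puts luciferase in frame. Cells were seeded at 2000 cells/well, attached for 10-12 hours, then exposed to compounds for 30-36 hours at 37C before ONE-Glo luminescence.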
ELG1 genotox – genotoxicity induction in ELG1-luciferase HEK293T cells; AID 504466; HEK293T ELG1-luciferase reporter, luminescence, 16 h; Potency, µM (titrated, usually from 46 µM), for the others: at the top dose activity change, positive = activation, usual class: activators; 330,000 compounds, 1.3% hits; note: % of control where 0% means no effect; nearly all actives have a fitted effect of over 60% in size
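Quantitative HTS format in 1536-well plates. HEK293T ELG1-luciferase reporter cells receive test compound and are incubated 16 hr at 37 °C, 5% CO2; ONE-Glo added, 30 min room temperature, then luminescence read.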
Rab9 prom act – activators of Rab9 promoter | Huh7 Rab9 promoter-luciferase reporter, luminescence, 24 h | Potency, µM (top dose mostly 9.22 µM), without a hit: at the highest dose activation, negative = inhibition, actives largely listed as activators | 320,000 compounds, 2.8% hits | AID 485297; note: % of control where 0% means no effect; nearly all actives have a fitted effect of over 60% in size
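Luminescence from Amplite-detected luciferase (10 minutes, ambient) reports Rab9 promoter activation. Before that, stable Rab9-luciferase Huh7 cells (1500/well, reduced-serum OP-MEM I plus 10% FBS) were exposed to compound for 24 hours at 37C.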
NPC1 prom act – NPC1 promoter activation. Huh7 NPC1 promoter luciferase reporter, 24 h. Potency, µM (top dose mostly 9.22 µM), for the others: at the top dose activation, most hits filed as activators. 320,000 compounds, 2.4% hits; note: % of control where 0% means no effect; nearly all actives have a fitted effect of over 60% in size
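Cells: Huh7 expressing luciferase under the NPC1 promoter, 1500/well. Seeded 2 h, compound added, incubated 24 h at 37 °C. Luciferase reagent, 10 min ambient, then luminescence.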
Numbers without * were called inactive; [ ] = another dose, or the depositor's remark. An excerpt weighted towards active compounds, which were near 7.5% of everything screened. Calls come from the whole dose curve; as a rule, active = well fitted curve in the direction sought with a large enough effect; inconclusive = small, poorly fitted or top-dose-only effect, or another doubt; inactive = no such curve, though single readings can be large; an effect the other way counts as inactive or inconclusive. Potency is the fitted concentration of half-maximal effect.

`O=C(NCc1ccco1)c1cc2ccccc2c(=O)o1` gave FLuc counter 15.1µM*, ELG1 genotox 15.0%, Rab9 prom act 9.8% and NPC1 prom act 12.5%.
COc1ccc2[nH]cc(CCN=C(NC(=O)c3ccccc3F)Nc3nc(C)cc(C)n3)c2c1 was read as FLuc counter 0.7% and SMN2 splice enh 35.5µM*.
`N/C(=N\OC(=O)c1ccc(OCC(F)(F)F)nc1)c1ccc(Cl)cc1` gave FLuc counter inconclusive, ELG1 genotox 7.5%, Rab9 prom act -0.6% and NPC1 prom act 1.2%.
For COc1ccccc1C1=NOC(CN2C(=O)c3ccccc3S2(=O)=O)C1 (stereo unspecified) the results were FLuc counter 8.49µM*, ELG1 genotox inconclusive, Rab9 prom act 3.98µM* and NPC1 prom act 2.82µM*.
For Cc1csc2c(N3CCCCC3)ncnc12 the results were FLuc counter 13.5µM*, ELG1 genotox 10.4%, Rab9 prom act 19.4% and NPC1 prom act inconclusive.
For O=C(CNC(=O)c1ccccn1)N/N=C/c1ccc2c(c1)OCO2 the results were FLuc counter inconclusive, KinaseGlo FLuc 5.1%, SMN2 splice enh 12.7%, ELG1 genotox -10.9%, Rab9 prom act -6.0% and NPC1 prom act 2.5%.
O=C(Nc1ccc2c(c1)CCC2)c1ccccc1 was read as FLuc counter 1.07µM*, KinaseGlo FLuc -10.7%, SMN2 splice enh 2µM*, ELG1 genotox 2.59µM*, Rab9 prom act 0.501µM* and NPC1 prom act 1.26µM*.
Screening COc1ccc(C2=NCC(CSc3nccc(=O)[nH]3)S2)cc1 (stereo unspecified) returned FLuc counter 19µM*, KinaseGlo FLuc -3.4%, SMN2 splice enh 7.6%, ELG1 genotox 4.2%, Rab9 prom act -0.6% and NPC1 prom act 2.5%.
CCc1ccc(NC(=O)CSc2nnnn2C)cc1 was read as FLuc counter 23.9µM*, ELG1 genotox 12.8%[9.26 µM], Rab9 prom act inconclusive and NPC1 prom act inconclusive.
COc1ccccc1C(=O)c1nc2ccccc2n1C was read as FLuc counter 0.7%, ELG1 genotox 0.1%, Rab9 prom act 0.7% and NPC1 prom act 28.6%.
COCCNC(=O)c1ccc(Cl)c(Cl)c1 was read as FLuc counter -0.8%, KinaseGlo FLuc -2.7%, SMN2 splice enh -2.6%, ELG1 genotox 0.3%, Rab9 prom act 3.0% and NPC1 prom act -0.4%.
Screening C[C@@]1(O)CCOC(=O)C1 returned KinaseGlo FLuc 0.0%[17.1 µM] and SMN2 splice enh -11.5%[20.6 µM].
S=c1[nH]nc(-c2cc3c(s2)-c2ccccc2CC3)o1 was read as FLuc counter 16.9µM*, KinaseGlo FLuc 5.1%, SMN2 splice enh 14.1µM*, ELG1 genotox inconclusive, Rab9 prom act inconclusive and NPC1 prom act 25.5%.
`Cc1ccc(CNC(=O)CNS(=O)(=O)c2ccc3c(c2)C(C)(C)C(=O)N3C)cc1` gave FLuc counter -0.8%, ELG1 genotox -5.6%, Rab9 prom act 0.3% and NPC1 prom act -1.7%.
Nn1c(SCc2ccccc2)nc2ccccc21 was read as FLuc counter 19µM*, ELG1 genotox inconclusive, Rab9 prom act 3.16µM* and NPC1 prom act 1.78µM*.
`O=C1C2C3C=CC(C3)C2C(=O)N1c1ccc(-c2nc3ccccc3o2)cc1` (stereo unspecified) gave FLuc counter 2.69µM*, KinaseGlo FLuc -3.9%, SMN2 splice enh 12.6µM*, ELG1 genotox 1.84µM*, Rab9 prom act 1.41µM* and NPC1 prom act 1.41µM*.
For CC(C)(C)C(=O)OCc1nc(-c2ccc(F)cc2)cs1 the results were FLuc counter 1.35µM*, ELG1 genotox 17.9%, Rab9 prom act 2.51µM* and NPC1 prom act inconclusive.
Screening O=C(Nc1ccc(Cl)cc1F)c1cnc2sc(N3CCOCC3)nn2c1=O returned FLuc counter 3.1% and SMN2 splice enh 24.4%.
`Oc1ccc(Cn2c(-c3ccc(O)cc3)nc3ccccc32)cc1` gave KinaseGlo FLuc -7.1%[7.66 µM] and SMN2 splice enh -6.5%[9.22 µM].
`O=c1c2sc3ccccc3c2n(Cc2cccc(Cl)c2)c(=O)n1Cc1ccccc1` gave FLuc counter -7.0% and SMN2 splice enh 0.0%.
`O=C(CN1C=NS(=O)(=O)c2ccc(C(F)(F)F)cc21)Nc1cccc(C(F)(F)F)c1` gave FLuc counter 1.4%.
O=C(CCCOc1ccc(Cl)cc1Cl)Nc1ccccn1 was read as FLuc counter 16.9µM*, KinaseGlo FLuc -1.6%, SMN2 splice enh 9.0%, ELG1 genotox inconclusive, Rab9 prom act -3.1% and NPC1 prom act 1.9%.
`O=C(N/N=C/c1ccc(F)cc1)c1cc[n+]([O-])cc1` gave FLuc counter -0.4%, ELG1 genotox 4.3%, Rab9 prom act 0.1% and NPC1 prom act -2.4%.
Screening COc1cccc(CNC(=O)CSc2n[nH]c(-c3ccccc3Cl)n2)c1 returned FLuc counter -3.2%.
Cc1ccc2c(CC(=O)Nc3c(C(=O)c4ccc(F)cc4)oc4ccccc34)coc2c1 was read as FLuc counter -4.7% and SMN2 splice enh -0.1%.
`CC1CCCCN1C(=O)COC(=O)c1ccc2ccccc2n1` (stereo unspecified) gave FLuc counter 8.49µM*, ELG1 genotox 0.8%, Rab9 prom act -4.1% and NPC1 prom act -8.4%.
For Oc1ccc(N=Nc2n[nH]c(-c3ccc(Cl)cc3)n2)cc1 the results were FLuc counter 12µM*, KinaseGlo FLuc 7.2%, SMN2 splice enh 20µM*, ELG1 genotox 2.5%, Rab9 prom act 0.8% and NPC1 prom act 5.2%.
`COCCn1c(C)cc(C(=O)COC(=O)c2ccc(Cl)c(S(N)(=O)=O)c2)c1C` gave FLuc counter 0.757µM*, ELG1 genotox 0.58µM*, Rab9 prom act 0.501µM* and NPC1 prom act 0.501µM*.
For Cc1cccc(NC(=O)CSc2nc3c([nH]c4ccccc43)c(=O)n2-c2ccc(F)cc2)c1C the results were FLuc counter -0.6%.
CCCCNc1c(-c2ccc(SC3CCCCC3)cc2)nc2ccccn12 was read as FLuc counter 4.78µM*, ELG1 genotox 10.3µM*, Rab9 prom act 3.98µM* and NPC1 prom act 2.82µM*.
